Source: PubChem (several laboratories)
tim10-1 inh: growth inhibitors of tim10-1 mutant yeast, primary screen, luminescence, uHTS | S. cerevisiae tim10-1 ts strain growth, BacTiter-Glo, 24 h | inhibition, % at 20 µM | 330,000 compounds, 2.2% hits | AID 463190, 2010;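 active means inhibition of at least 40%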;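 further: mutant grown at 25 °C; 0% = DMSO wells with yeast and 100% = wells holding no yeast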
tim23-1 inh: growth inhibitors of tim23-1 mutant yeast, primary screen, luminescence, uHTS; S. cerevisiae tim23-1 growth, BacTiter-Glo luminescence, 24 h; inhibition, % at 20 µM; 330,000 compounds, 1.3% hits; AID 463212, 2010;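 active means growth inhibition of the mutant yeast at or above 50%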;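 further: temperature-sensitive mutant grown at 25 °C; plate controls were DMSO-treated mutant yeast for no effect and medium wells lacking yeast for full effect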
TIM10 inh: growth inhibitors of isogenic TIM10 control yeast, primary screen, counter-screen for tim10-1 yeast inhibitor project, luminescence, uHTS; 330,000 compounds, 1.4% hits; inhibition, % at 10 µM; S. cerevisiae TIM10 strain growth, BacTiter-Glo luminescence, 24 h;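 active means inhibition of 40% or more at the single tested concentration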;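 further: wild-type TIM10 isogenic control strain grown at permissive 25 °C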
NLRP3 yeast inh: NALP3 inflammasome inhibitors in reconstituted yeast, primary screen, luminescence, uHTS | Yeast reconstituted NLRP3/ASC/caspase-1, beta-gal luminescence, 24 h | inhibition, % at 10 µM | 330,000 compounds, 0.39% hits;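 active means inhibition of 50% or more; inactive means inhibition below 50%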;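 further: plate controls were induced DMSO wells for no effect and uninduced yeast grown without galactose for full effect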
PfHsp90 set2: growth inhibition of PfHsp90-expressing yeast, primary screen, antimalarial PfHsp90 inhibitor project, S. cerevisiae, BacTiter-Glo luminescence, single point, set 2; BacTiter-Glo ATP, 48 h; yeast lacking PDR1 and PDR3 efflux regulators; 310,000 compounds, 0.32% hits; inhibition, % at 9.4 µM;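 active means every replicate shows inhibition above about 80%, whatever the replicate mean, limit read from the data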;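 further: 0% = DMSO neutral controls and 100% = 20 µM radicicol positive controls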
SKKanGAS inh: S. pyogenes SKKanGAS growth inhibitors in kanamycin, primary screen, streptokinase expression inhibitor project, SKKanGAS strain, BacTiter-Glo luminescence. 6 h. 300,000 compounds, 1.3% hits. inhibition, % at 7.5 µM;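 active means mean replicate score, as percent of positive control median, at least 50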;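 further: strain carries kanamycin resistance gene driven by streptokinase promoter and grows in 40 µg/ml kanamycin; loss of luminescence reflects streptokinase promoter inhibition or plain growth inhibition; 0% = median of DMSO wells and 100% = positive control at its reference dose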
tim10 confirm: growth inhibitors of wild-type TIM10 yeast, confirmation, counter-screen for tim10-1 synthetic lethality project, single concentration, luminescence, S. cerevisiae. AID 463215, 2010. shares compounds with TIM10 inh. inhibition, % at 10 µM. S. cerevisiae tim10 strain growth, BacTiter-Glo luminescence, 24 h. 4,600 compounds, 63% hits;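 active means inhibition of yeast growth at or above a set limit in either of two replicates at 10 µM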;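 further: this counterscreen used the strain with wild-type TIM10; 0% = yeast with DMSO and 100% = medium wells lacking yeast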
An asterisk follows results filed as active; . = not tested or not shown. Sampled rows, rich in hits. Any-hit rate of the full collection: about 4.6%.

SMILES	tim10-1 inh	tim23-1 inh	TIM10 inh	NLRP3 yeast inh	PfHsp90 set2	SKKanGAS inh	tim10 confirm
O=C1c2cccc(OCC(=O)N3CCCc4ccccc43)c2CCN1Cc1ccc(F)cc1	33.9	43.3	43.1*	3.3	-13.1	9.2	-50.2
COc1ccc(C2=NN(C(=O)CCC(=O)O)C(c3ccc(Br)cc3)C2)cc1 (stereo unspecified)	-12.6	-1.4	44.1*	9.6	-6.9	23.1	7.0
CSc1cc(-c2ccc(Cl)cc2)c(C(=O)NN)s1	25.2	-17.0	43.6*	-7.4	.	20.1	27.2*
C/C(=N\NC(=O)CNc1cccc2ccccc12)c1ccccc1	27.7	30.5	42.3*	15.4	8.2	0.8	14.2
Cc1cccc2nc(-c3ccccc3)nc(N3CCC(O)(c4ccc(Cl)cc4)CC3)c12	35.9	36.1	42.7*	27.3	-18.7	28.7	54.5*
CN(Cc1ccccc1)C(=S)NC(=O)c1ccc(-c2ccccc2)cc1	11.0	6.0	8.4	22.4	1.3	25.4	.
N/C(=N\OC(=O)c1cc(Cl)ccc1Cl)c1ccncc1	26.6	14.2	9.3	-13.8	-7.5	8.4	.
Cc1cccc(NNC(=S)Nc2c(C)cccc2C)c1	23.3	42.3	44.9*	31.8	-80.0	15.9	35.6*
CCCCc1ccc(-n2c(Cc3cccs3)n[nH]c2=S)cc1	37.1	46.6	51.9*	18.6	-17.5	0.1	36.0*
Clc1ccc(-c2noc(CSc3nnc(-c4ccncc4)n3-c3ccccc3)n2)cc1	14.5	24.6	47.8*	23.9	12.5	-13.8	36.2*
CCOc1ccc(NC(=O)CN2C(=O)COc3ccccc32)cc1	-33.9	10.0	-6.5	20.1	-1.6	-0.2	.
COc1cccc(-c2ccc(SCC(=O)c3ccccc3)nn2)c1	22.5	11.8	41.7*	-58.8	-107.6	-5.1	42.0*
Cc1cc(C)c2c(n1)sc1c(N3CCCCC3)ncnc12	20.2	30.5	15.5	16.6	0.5	0.8	.
CCNC(=S)N=Nc1c(O)n(Cc2ccc(Cl)cc2)c2ccccc12	36.7	26.5	19.8	21.7	-19.6	-11.2	.
c1ccc(CNc2nc(CN3CCOCC3)nc3scc(-c4ccccc4)c23)cc1	25.2	46.0	36.3	19.0	-15.0	-1.0	.
CN(C)C(CNC(=O)c1ccc(C(F)(F)F)cc1)c1ccco1 (stereo unspecified)	-8.5	-0.7	-6.1	14.5	-2.8	-5.5	.
CCN(CC)S(=O)(=O)c1ccc(N2CCOCC2)c(NC(=O)c2ccc(=O)[nH]c2)c1	-8.5	3.0	-4.9	15.8	4.9	.	.
O=C(Nc1ccc(-c2cn3ccsc3n2)cc1)C1CC1	17.2	8.5	56.7*	8.3	37.3	3.7	26.5
OCC1(Cc2ccccc2)CCN(Cc2cnc(-c3cccc4ccccc34)nc2)CC1	-76.5	-57.4	-22.3	21.4	-13.4	-0.3	.
FC(F)(F)c1cc(N2CCNCC2)c2ccccc2n1	-0.4	-2.1	-7.1	3.5	3.8	-2.2	.
Cc1ccc(C)c(Oc2coc3cc(OC(=O)c4cccs4)ccc3c2=O)c1	30.6	25.7	40.0*	20.8	2.8	9.0	23.0
Cc1ccc(NC(=O)c2cccs2)cc1[N+](=O)[O-]	17.8	36.2	44.9*	22.8	6.9	-5.5	12.1
Cc1ccc(-c2nc3cc(C)ccc3o2)cc1	18.8	12.1	4.6	20.3	-21.0	-5.9	.
Cc1ccc(NC(=O)CN2C(=O)c3ccccc3C2=O)c(C)c1	-25.2	-13.2	96.9*	20.3	-16.1	-3.6	0.7
O=C(Nc1cccc(NC(=O)c2cccs2)c1)c1ccc([N+](=O)[O-])o1	35.3	33.4	56.4*	0.8	-39.7	58.8*	62.4*
SMILES	tim10-1 inh	tim23-1 inh	TIM10 inh	NLRP3 yeast inh	PfHsp90 set2	SKKanGAS inh	tim10 confirm
COc1ccccc1OCC(=O)Nc1cc2c(cc1C(=O)O)OCCCO2	-1.8	10.7	1.4	13.5	7.5	-4.0	.
Cc1cc(C)n2nc(CC#N)c(C#N)c2n1	0.4	8.7	5.7	21.8	3.8	-5.8	.
Cc1c(C(=O)N(C)c2ccc(Cl)cc2)cnn1-c1ccccc1	17.8	22.9	-6.2	12.1	6.9	1.3	.
Cc1nc(SC2CC(=O)N(c3ccccc3)C2=O)n[nH]1 (stereo unspecified)	25.8	12.6	7.8	13.5	6.8	0.2	.
COc1ccccc1CC(=O)O/N=C(\N)c1ccccn1	-5.2	-1.8	2.2	9.4	-13.3	3.9	.
COc1ccccc1C(=O)Nc1c(C)cc(Br)cc1C	36.2	45.7	18.0	33.0	1.8	1.5	.
Cc1ccc(Cc2cnc(NC(=O)c3cccs3)s2)cc1	35.0	49.4	54.1*	23.1	-5.2	78.0*	-15.0
Fc1ccc(/C=N/n2c(-c3cccs3)n[nH]c2=S)cc1	29.9	41.4	44.8*	21.4	4.1	-7.0	28.2
COc1ccc(-c2cc(-c3ccc(OC)cc3)nc(-c3ccc4c(c3)NC(=O)CO4)c2)cc1	20.5	18.3	40.9*	7.7	-9.0	23.2	-3.9
CC(=O)c1ccc(NC(=S)Nc2ccc(Br)c(Cl)c2)cc1	36.5	43.9	41.8*	3.4	25.9	94.6*	23.9
COc1cc(-c2cc(=O)c3c(O)c(OC)c(OC)c(O)c3o2)ccc1O	18.0	22.4	3.9	14.5	3.2	-2.4	.
CC1CCC2(CC1)NC(=O)N(CC(=O)NCCc1ccccc1)C2=O (stereo unspecified)	0.0	14.4	1.1	5.0	3.6	.	.
O=C(OCc1ccccc1)/C(=C/c1ccccc1Cl)NC(=O)c1ccco1	16.7	37.3	9.8	11.0	-12.1	30.6	.
Cc1ccc2cc3cc(C(=O)N4CCCCC4C)oc3nc2c1 (stereo unspecified)	32.4	40.4	50.4*	17.6	20.4	-0.6	-29.9
O=C(NCc1ccccn1)c1ccc(OC2CCN(Cc3ccc(CO)o3)CC2)cc1	1.6	-4.3	10.1	10.3	-0.4	10.6	.
COc1ccc(Nc2nc(-c3cccs3)nc3ccccc23)cc1	36.8	43.9	25.7	21.9	-2.6	5.9	.
